In PubChem BioAssay (NCI):
The panel holds about 83,000 compounds, 20% with a hit somewhere; the sample as a whole holds those more often.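 In brief: 96-well plates, 48 h treatment, single concentration, percent growth endpoint.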 Activity calls are given as the source filed them. The calls were made as follows: active = growth percent below 10; inactive = the rest.

Legend:
Test in all cases: NCI-60 one-dose screen, 48 h (100 = growth as untreated, 0 = no growth, -100 = all killed)
SK-MEL-2 melanoma = settings: 10 µM unless noted
EKVX NSCLC = settings: 10 µM
SN12C renal = settings: 10 µM unless noted
UO-31 renal = settings: 10 µM unless noted
TK-10 renal = settings: 10 µM unless noted
ACHN renal = settings: 10 µM unless noted
CAKI-1 renal = settings: 10 µM unless noted
A498 renal = settings: 10 µM unless noted
CCRF-CEM leukemia = settings: 10 µM
MOLT-4 leukemia = settings: 10 µM unless noted
SR leukemia = settings: 10 µM unless noted
RPMI-8226 leukemia = settings: 10 µM unless noted
OVCAR-8 ovarian = settings: 10 µM unless noted
OVCAR-5 ovarian = settings: 10 µM unless noted
OVCAR-4 ovarian = settings: 10 µM unless noted
SK-OV-3 ovarian = settings: 10 µM unless noted
IGROV1 ovarian = settings: 10 µM unless noted
NCI/ADR-RES ovarian = settings: 10 µM unless noted
OVCAR-3 ovarian = settings: 10 µM unless noted
HS 578T breast = settings: 10 µM unless noted

Measured: growth

O=C1C(Cl)=C(Nc2ccc(Nc3ccccc3)c(NC3=C(Cl)C(=O)c4ccccc4C3=O)c2)C(=O)c2ccccc21
inactive: SK-MEL-2 melanoma 106% | EKVX NSCLC 65.8% | SN12C renal 85% | UO-31 renal 57.3% | TK-10 renal 27.8% | ACHN renal 34.4% | CAKI-1 renal 45.3% | A498 renal 53% | CCRF-CEM leukemia 37.9% | MOLT-4 leukemia 37.3% | SR leukemia 44.6% | RPMI-8226 leukemia 27.4% | OVCAR-8 ovarian 71.5% | OVCAR-5 ovarian 141% | OVCAR-4 ovarian 54.8% | SK-OV-3 ovarian 80.5% | IGROV1 ovarian 68.6% | NCI/ADR-RES ovarian 86.4%

COc1cc2ncnc(-n3ncc4cc(NC(=O)Nc5ccccc5)ccc43)c2cc1OC
active: SK-MEL-2 melanoma -4.23% | EKVX NSCLC -1.75% | SN12C renal 3.79% | UO-31 renal -44.4% | TK-10 renal -41.1% | A498 renal -33.4% | MOLT-4 leukemia 3.89% | OVCAR-4 ovarian 7.2% | SK-OV-3 ovarian 3.75% | IGROV1 ovarian 5.95% | HS 578T breast -18.9%
inactive: ACHN renal 17.1% | CAKI-1 renal 16.1% | CCRF-CEM leukemia 22.9% | SR leukemia 26.6% | RPMI-8226 leukemia 15.6% | OVCAR-8 ovarian 50.1% | OVCAR-5 ovarian 24.7% | OVCAR-3 ovarian 36.1% | NCI/ADR-RES ovarian 39.2%

O=S(=O)(O)CCI
inactive: SK-MEL-2 melanoma 102% | EKVX NSCLC 119% | SN12C renal 105% | UO-31 renal 95.4% | TK-10 renal 95.7% | ACHN renal 112% | CAKI-1 renal 107% | A498 renal 90.7% | CCRF-CEM leukemia 106% | MOLT-4 leukemia 120% | SR leukemia 116% | RPMI-8226 leukemia 115% | OVCAR-8 ovarian 113% | OVCAR-5 ovarian 108% | OVCAR-4 ovarian 105% | SK-OV-3 ovarian 111% | IGROV1 ovarian 110% | OVCAR-3 ovarian 114% | HS 578T breast 100% | NCI/ADR-RES ovarian 105%

CCCOC(=O)c1c(C)n(C)c2scc[n+]12
inactive: SK-MEL-2 melanoma 76.4% | EKVX NSCLC 43% | SN12C renal 92.4% | UO-31 renal 81.3% | TK-10 renal 104% | ACHN renal 85.8% | CAKI-1 renal 58.7% | A498 renal 48.8% | SR leukemia 13.6% | RPMI-8226 leukemia 54.8% | OVCAR-8 ovarian 72.8% | OVCAR-5 ovarian 75.1% | OVCAR-4 ovarian 73.8% | SK-OV-3 ovarian 93.9% | IGROV1 ovarian 15.9% | OVCAR-3 ovarian 71.2% | HS 578T breast 77.6% | NCI/ADR-RES ovarian 78.9%
active: CCRF-CEM leukemia -67.1% | MOLT-4 leukemia -44.4%

CCCCCCCCCC[N+](C)(C)C
active: TK-10 renal -25.1% | CCRF-CEM leukemia -18.8% | MOLT-4 leukemia -0.229% | RPMI-8226 leukemia 1.86% | OVCAR-5 ovarian 9.16% | IGROV1 ovarian -37.8% | OVCAR-3 ovarian 5.8%
inactive: SK-MEL-2 melanoma 56.3% | EKVX NSCLC 72.9% | SN12C renal 29.5% | UO-31 renal 72.9% | ACHN renal 24.9% | CAKI-1 renal 58.4% | A498 renal 32.9% | SR leukemia 20.2% | OVCAR-8 ovarian 18.3% | OVCAR-4 ovarian 23% | SK-OV-3 ovarian 56.2% | HS 578T breast 26.5% | NCI/ADR-RES ovarian 94.4%

CCC(C)(C)c1ccc(OCCCCCCN2CCNCC2)cc1
active: CCRF-CEM leukemia 4.24% | SR leukemia -2.78% | RPMI-8226 leukemia -16.4%
inactive: SK-MEL-2 melanoma 96.9% | EKVX NSCLC 115% | SN12C renal 88.2% | UO-31 renal 63.5% | TK-10 renal 90.4% | ACHN renal 42.6% | CAKI-1 renal 70% | A498 renal 71.2% | MOLT-4 leukemia 10.4% | OVCAR-8 ovarian 75.2% | OVCAR-5 ovarian 91.6% | OVCAR-4 ovarian 70% | SK-OV-3 ovarian 101% | IGROV1 ovarian 87.3% | OVCAR-3 ovarian 69.4% | HS 578T breast 64.2% | NCI/ADR-RES ovarian 76.4%

CCOC(=O)c1c(C)oc2ncnc(Nc3ccc(NC(=O)Nc4ccc(CC)cc4)cc3)c12
inactive: SK-MEL-2 melanoma 120% | EKVX NSCLC 102% | SN12C renal 107% | UO-31 renal 94.8% | TK-10 renal 112% | ACHN renal 98.9% | CAKI-1 renal 98.4% | A498 renal 109% | CCRF-CEM leukemia 93.8% | MOLT-4 leukemia 98.7% | SR leukemia 81.6% | RPMI-8226 leukemia 95.1% | OVCAR-8 ovarian 112% | OVCAR-5 ovarian 107% | OVCAR-4 ovarian 105% | SK-OV-3 ovarian 88.2% | IGROV1 ovarian 110% | OVCAR-3 ovarian 118% | HS 578T breast 97.7% | NCI/ADR-RES ovarian 97.2%

Nc1nc2c(c3cnccc13)C(c1cccc(Br)c1)Cc1cnccc1-2 (configuration not stated)
active: A498 renal -10.6% | CCRF-CEM leukemia 6.84% | RPMI-8226 leukemia -2.76% | OVCAR-3 ovarian 1.08% | NCI/ADR-RES ovarian -4.12%
inactive: SK-MEL-2 melanoma 27.2% | EKVX NSCLC 27.6% | SN12C renal 27.5% | UO-31 renal 21.4% | TK-10 renal 28.5% | ACHN renal 16.7% | CAKI-1 renal 25.6% | MOLT-4 leukemia 11.6% | SR leukemia 17.8% | OVCAR-8 ovarian 28.8% | OVCAR-5 ovarian 43.9% | OVCAR-4 ovarian 37.5% | SK-OV-3 ovarian 30.8% | IGROV1 ovarian 27.9% | HS 578T breast 42.3%

COC(=O)c1ccc2[nH]c(O)c(C(=Nc3ccc(N(C)C(=O)CN4CCN(C)CC4)cc3)c3ccc(CCO)cc3)c2c1
active: SR leukemia 6.7%
inactive: SK-MEL-2 melanoma 34.9% | EKVX NSCLC 85.5% | SN12C renal 27.8% | UO-31 renal 72.2% | TK-10 renal 65.2% | ACHN renal 74.1% | CAKI-1 renal 33.1% | A498 renal 45.6% | CCRF-CEM leukemia 15.5% | MOLT-4 leukemia 21.4% | RPMI-8226 leukemia 30.8% | OVCAR-8 ovarian 64.5% | OVCAR-5 ovarian 80.6% | OVCAR-4 ovarian 56.6% | SK-OV-3 ovarian 39.7% | IGROV1 ovarian 16.5% | OVCAR-3 ovarian 52.5% | HS 578T breast 23.9% | NCI/ADR-RES ovarian 104%

CCCC(C)c1cc(Cc2cc(Cl)cc(Cl)c2O)c(O)c(Cc2cc(Cl)cc(Cl)c2O)c1 (configuration not stated)
active: SK-MEL-2 melanoma 1.41% | EKVX NSCLC 6.21% | SN12C renal 5.5% | UO-31 renal 6.1% | ACHN renal 0.12% | A498 renal -29.8% | CCRF-CEM leukemia 6.76% | MOLT-4 leukemia -8.73% | SR leukemia 5.98% | RPMI-8226 leukemia -2.65% | HS 578T breast 1.09% | NCI/ADR-RES ovarian 2.52%
inactive: TK-10 renal 17.4% | CAKI-1 renal 15.6% | OVCAR-8 ovarian 15% | OVCAR-5 ovarian 33.8% | OVCAR-4 ovarian 22% | SK-OV-3 ovarian 14.6% | IGROV1 ovarian 28.1% | OVCAR-3 ovarian 16.2%

CCOc1ccc2nc3ccc(Cl)cc3nc2c1
active: CCRF-CEM leukemia -0.816% | SR leukemia -19.9% | IGROV1 ovarian -8.97%
inactive: SK-MEL-2 melanoma 97.5% | EKVX NSCLC 75% | SN12C renal 100% | UO-31 renal 74.9% | TK-10 renal 95.1% | ACHN renal 94.6% | CAKI-1 renal 124% | A498 renal 83.3% | MOLT-4 leukemia 50.8% | RPMI-8226 leukemia 71.5% | OVCAR-8 ovarian 103% | OVCAR-5 ovarian 216% | OVCAR-4 ovarian 82.1% | SK-OV-3 ovarian 104% | OVCAR-3 ovarian 110% | HS 578T breast 106% | NCI/ADR-RES ovarian 96.4%

COC1(OC)N=C(N)C2(C#N)C3(C(=O)Nc4ccccc43)C12C#N (configuration not stated)
inactive: SK-MEL-2 melanoma 83.5% | EKVX NSCLC 77.4% | SN12C renal 93.8% | UO-31 renal 52.9% | TK-10 renal 98% | ACHN renal 67.3% | CAKI-1 renal 21.3% | CCRF-CEM leukemia 77.8% | MOLT-4 leukemia 88.7% | RPMI-8226 leukemia 49.7% | OVCAR-8 ovarian 94.2% | OVCAR-5 ovarian 65.1% | OVCAR-4 ovarian 60% | SK-OV-3 ovarian 77.4% | IGROV1 ovarian 63.5% | OVCAR-3 ovarian 84% | HS 578T breast 67.2% | NCI/ADR-RES ovarian 100%
active: A498 renal -9.49% | SR leukemia 6.82%

Nc1ccc(S(=O)(=O)Nc2cc(F)cc(F)c2)cc1
inactive: SK-MEL-2 melanoma 94.5% | EKVX NSCLC 80.4% | SN12C renal 105% | UO-31 renal 85.4% | TK-10 renal 112% | ACHN renal 98.7% | CAKI-1 renal 100% | A498 renal 95% | CCRF-CEM leukemia 93.4% | MOLT-4 leukemia 72.7% | SR leukemia 112% | RPMI-8226 leukemia 106% | OVCAR-8 ovarian 102% | OVCAR-5 ovarian 55.5% | OVCAR-4 ovarian 101% | SK-OV-3 ovarian 104% | OVCAR-3 ovarian 111% | HS 578T breast 92.7% | NCI/ADR-RES ovarian 117%
active: IGROV1 ovarian -22%

O=C1C(=O)c2ccccc2C(O)=C1CCCc1ccc(C2CCCC2)cc1
active: SR leukemia -49.3% | RPMI-8226 leukemia 7.4%
inactive: SK-MEL-2 melanoma 33.2% | EKVX NSCLC 27% | SN12C renal 49.5% | UO-31 renal 45.8% | TK-10 renal 36.7% | ACHN renal 30.8% | CAKI-1 renal 67.8% | A498 renal 24.2% | CCRF-CEM leukemia 24.4% | MOLT-4 leukemia 14.1% | OVCAR-8 ovarian 31.7% | OVCAR-5 ovarian 24.9% | OVCAR-4 ovarian 23.4% | SK-OV-3 ovarian 55% | IGROV1 ovarian 50.8% | OVCAR-3 ovarian 39.3% | HS 578T breast 31.7% | NCI/ADR-RES ovarian 37.6%

CCCCCCCCCCCCCCCCC(=O)O.CCCCCCCCCCCCCCCCCC(=O)O.CCCCCCCCCCCCCCCCCC(=O)O.CCCCCCCCCCCCCCCCCC(=O)O.CCCCCCCCCCCCCCCCCC(=O)O.CO[CH-]OC12COC1CC(O)C1(C)C(O)C(OC(C)O)C3=C(C)C(OC(=O)C(O)C([NH-])c4ccccc4)CC(O)(C(OC(=O)c4ccccc4)C21)C3(C)C.[Cu+].[Zn].[Zn].[Zn].[Zn].[Zn] (configuration not stated)
inactive: SK-MEL-2 melanoma 69.3% | EKVX NSCLC 29.5% | SN12C renal 29.9% | UO-31 renal 27.2% | TK-10 renal 48% | ACHN renal 36.2% | CAKI-1 renal 27% | A498 renal 45.6% | CCRF-CEM leukemia 23.7% | MOLT-4 leukemia 29% | SR leukemia 37.4% | RPMI-8226 leukemia 22.4% | OVCAR-8 ovarian 45.4% | OVCAR-5 ovarian 24.9% | OVCAR-4 ovarian 40.1% | SK-OV-3 ovarian 39.4% | IGROV1 ovarian 33.4% | HS 578T breast 10.5% | NCI/ADR-RES ovarian 42.4%
